These results are taken from PubChem BioAssay (NCATS).

Inconclusive results are not listed. A call without a number means that no potency is given here. Activity calls are given as the source filed them. The call rests on the fitted dose curve; in most records, active means well fitted cell-killing curve with a large enough effect; inconclusive means small, poorly fitted or top-dose-only effect, or effect the other way; inactive means no such curve, though single readings can be large or run the other way.
Potency means the concentration at half of the fitted maximal effect.

One assay is described as follows: Quantitative High-Throughput drug screen in 47 multiple myeloma cell lines against the NCATS MIPE library collection: VP6_DJ cell viability assay (AID 1919867). Further: nearly all actives have a fitted effect of over 40% in size. Particulars: ATP luminescence, 48 h; series mostly up to 45.8 µM. The method, boiled down:
(§1)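 Viability after 48 h drug exposure was measured as ATP-dependent luminescence. Cells, 500 per well, sat at 37 °C under 5% CO2; DMSO wells set 100%, media-only wells 0%.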
In the case of `O=C1Cc2cc(CCN3CCN(c4nsc5ccccc45)CC3)c(Cl)cc2N1`, the Potency is 16.6 µM (active).

`O=C(Nc1ccc([N+](=O)[O-])cc1Cl)c1cc(Cl)ccc1O`: the Potency is 0.743 µM (active).

For `Clc1ccccc1C(c1ccccc1)(c1ccccc1)n1ccnc1`, the Potency was 14.8 µM (active).

`COc1ccccc1N1CCN(CC(O)COc2cccc3ccccc23)CC1` (configuration not stated): the Potency result is “inactive”.

For `CC(CCc1ccc(O)cc1)NCCc1ccc(O)c(O)c1` (configuration not stated), the Potency is 16.6 µM (active).

As for `CC1COc2c(N3CCN(C)CC3)c(F)cc3c(=O)c(C(=O)O)cn1c23` (configuration not stated), the Potency result is “inactive”.

For `NC12CC3CC(CC(C3)C1)C2`, the Potency is 3.32 µM (active).

Regarding `Clc1ccc(C(c2ccccc2Cl)C(Cl)Cl)cc1` (configuration not stated), the Potency was 6.62 µM (active).

Take `CN(C)C(=N)N=C(N)N`: the Potency entry is “inactive”.

As for `CN1CCC(=C2c3ccccc3CC(=O)c3sccc32)CC1`, the Potency was 9.35 µM (active).

Regarding `COc1ccc(C2CNC(=O)C2)cc1OC1CCCC1` (configuration not stated), the Potency was 14.8 µM (active).

Consider `COc1ccc2[nH]cc(CCNC(C)=O)c2c1`, for which the Potency entry was “inactive”.

Consider `CC(=O)OCC(CCn1cnc2cnc(N)nc21)COC(C)=O`, for which the Potency result was “inactive”.

Consider `O=C1N(c2ccccc2)c2ccccc2C1(Cc1ccncc1)Cc1ccncc1`, for which the Potency is 20.9 µM (active).

The next assay can be described thus: Quantitative High-Throughput drug screen in 47 multiple myeloma cell lines against the NCATS MIPE library collection: UTMC2_PLB cell viability assay (AID 1919868). Further: nearly all actives have a fitted effect of over 55% in size. The following applies: CellTiter-Glo ATP luminescence, 48 h; series mostly up to 45.8 µM. The method, boiled down:
as §1
As to `Cc1cc(C(C)(C)C)cc(C)c1CC1=NCCN1`, the Potency result is “inactive”.

Turning to `O=C1Cc2cc(CCN3CCN(c4nsc5ccccc45)CC3)c(Cl)cc2N1`, the Potency is 20.9 µM (active).

Take `O=C(Nc1ccc([N+](=O)[O-])cc1Cl)c1cc(Cl)ccc1O`: the Potency is 1.05 µM (active).

As for `O=C(c1ccc(F)cc1)C1CCN(CCn2c(=O)[nH]c3ccccc3c2=O)CC1`, the Potency entry is “inactive”.

In the case of `NC12CC3CC(CC(C3)C1)C2`, the Potency is 8.33 µM (active).

As for `C[C@](N)(Cc1ccc(O)c(O)c1)C(=O)O`, the Potency result was “inactive”.

As for `CN1CCC(=C2c3ccccc3CC(=O)c3sccc32)CC1`, the Potency is 10.5 µM (active).

As for `CC(C)(Oc1ccc(C2CC2(Cl)Cl)cc1)C(=O)O` (configuration not stated), the Potency entry is “inactive”.

On to `CC(=O)OCC(CCn1cnc2cnc(N)nc21)COC(C)=O`, for which the Potency entry is “inactive”.

For the molecule `NCCc1cnc[nH]1`, the Potency entry is “inactive”.

A short description of the next assay: Quantitative High-Throughput drug screen in 47 multiple myeloma cell lines against the NCATS MIPE library collection: PE2_PLB cell viability assay (AID 1919869). Further: nearly all actives have a fitted effect of over 35% in size. The following applies: PE2_PLB myeloma cells viability, ATP luminescence, 48 h; series mostly up to 45.8 µM. The method, boiled down:
as §1
For the molecule `O=C1Cc2cc(CCN3CCN(c4nsc5ccccc45)CC3)c(Cl)cc2N1`, the Potency was 18.7 µM (active).

Regarding `Cc1ccc(C(=O)Nc2ccc(S(=O)(=O)O)c3cc(S(=O)(=O)O)cc(S(=O)(=O)O)c23)cc1NC(=O)c1cccc(NC(=O)Nc2cccc(C(=O)Nc3cc(C(=O)Nc4ccc(S(=O)(=O)O)c5cc(S(=O)(=O)O)cc(S(=O)(=O)O)c45)ccc3C)c2)c1`, the Potency was 5.9 µM (active).

For the molecule `CCC1(C)CC(=O)NC1=O` (configuration not stated), the Potency entry is “inactive”.

With `O=C(Nc1ccc([N+](=O)[O-])cc1Cl)c1cc(Cl)ccc1O`, the Potency was 0.526 µM (active).

Turning to `O=C(c1ccc(F)cc1)C1CCN(CCn2c(=O)[nH]c3ccccc3c2=O)CC1`, the Potency entry is “inactive”.

In the case of `NCCS(=O)(=O)O`, the Potency entry is “inactive”.

Turning to `Nc1ccn([C@H]2CC[C@@H](CO)O2)c(=O)n1`, the Potency entry was “inactive”.

Consider `CN(CCOc1ccc(NS(C)(=O)=O)cc1)CCc1ccc(NS(C)(=O)=O)cc1`, for which the Potency result is “inactive”.

With `CCCNCC(O)COc1ccccc1C(=O)CCc1ccccc1` (configuration not stated), the Potency entry was “inactive”.

On to `Cn1c(=O)c2[nH]cnc2n(C)c1=O`, for which the Potency entry is “inactive”.

On to `COc1ccccc1N1CCN(CC(O)COc2cccc3ccccc23)CC1` (configuration not stated), for which the Potency result was “inactive”.

With `CC(CCc1ccc(O)cc1)NCCc1ccc(O)c(O)c1` (configuration not stated), the Potency is 20.9 µM (active).

On to `Cc1cn([C@H]2C[C@H](N=[N+]=[N-])[C@@H](CO)O2)c(=O)[nH]c1=O`, for which the Potency is 20.9 µM (active).

`CN1CCN(C2=Nc3cc(Cl)ccc3Nc3ccccc32)CC1`: the Potency entry is “inactive”.

Take `CCOC(=O)C(C)(C)Oc1ccc(Cl)cc1`: the Potency entry was “inactive”.

On to `NC12CC3CC(CC(C3)C1)C2`, for which the Potency entry was “inactive”.

In the case of `Clc1ccc(C(c2ccccc2Cl)C(Cl)Cl)cc1` (configuration not stated), the Potency entry is “inactive”.

For the molecule `CN(C)C(=N)N=C(N)N`, the Potency result was “inactive”.

Regarding `CC1(CN2CCC(n3c(=O)[nH]c4ccccc43)CC2)OCc2ccccc2-n2cccc21` (configuration not stated), the Potency is 13.2 µM (active).

For `CN1CCC(=C2c3ccccc3CC(=O)c3sccc32)CC1`, the Potency was 11.8 µM (active).

As to `NC(=O)OCC(COC(N)=O)c1ccccc1`, the Potency entry was “inactive”.

For `COc1ccc(C2CNC(=O)C2)cc1OC1CCCC1` (configuration not stated), the Potency result was “inactive”.

Take `CC(C)(Oc1ccc(C2CC2(Cl)Cl)cc1)C(=O)O` (configuration not stated): the Potency result was “inactive”.

For the molecule `COc1ccc2[nH]cc(CCNC(C)=O)c2c1`, the Potency result was “inactive”.

Regarding `CC(=O)OCC(CCn1cnc2cnc(N)nc21)COC(C)=O`, the Potency result was “inactive”.

`NCCc1cnc[nH]1`: the Potency entry was “inactive”.

As to `O=C1N(c2ccccc2)c2ccccc2C1(Cc1ccncc1)Cc1ccncc1`, the Potency is 20.9 µM (active).

A further assay can be described thus: Quantitative High-Throughput drug screen in 47 multiple myeloma cell lines against the NCATS MIPE library collection: PCM6_Riken cell viability assay (AID 1919870). Further: nearly all actives have a fitted effect of over 30% in size. Particulars: CellTiter-Glo ATP, 48 h; series mostly up to 45.8 µM. The method, boiled down:
as §1
On the technique in general: ATP-based viability assays read luminescence as a measure of living cells.
For the molecule `O=C1Cc2cc(CCN3CCN(c4nsc5ccccc45)CC3)c(Cl)cc2N1`, the Potency is 18.7 µM (active).

Take `CCC1(C)CC(=O)NC1=O` (configuration not stated): the Potency entry is “inactive”.

As to `O=C(Nc1ccc([N+](=O)[O-])cc1Cl)c1cc(Cl)ccc1O`, the Potency was 1.32 µM (active).

Take `NCCS(=O)(=O)O`: the Potency entry was “inactive”.

Regarding `CN(CCOc1ccc(NS(C)(=O)=O)cc1)CCc1ccc(NS(C)(=O)=O)cc1`, the Potency entry was “inactive”.

Turning to `CCCNCC(O)COc1ccccc1C(=O)CCc1ccccc1` (configuration not stated), the Potency entry is “inactive”.

Regarding `Cn1c(=O)c2[nH]cnc2n(C)c1=O`, the Potency result is “inactive”.

Regarding `CC(CCc1ccc(O)cc1)NCCc1ccc(O)c(O)c1` (configuration not stated), the Potency is 20.9 µM (active).

On to `Cc1cn([C@H]2C[C@H](N=[N+]=[N-])[C@@H](CO)O2)c(=O)[nH]c1=O`, for which the Potency is 14.8 µM (active).

For the molecule `CCOC(=O)C(C)(C)Oc1ccc(Cl)cc1`, the Potency entry was “inactive”.

On to `NC12CC3CC(CC(C3)C1)C2`, for which the Potency was 3.32 µM (active).

Take `Clc1ccc(C(c2ccccc2Cl)C(Cl)Cl)cc1` (configuration not stated): the Potency is 18.7 µM (active).

As to `C[C@](N)(Cc1ccc(O)c(O)c1)C(=O)O`, the Potency entry is “inactive”.

`CN1CCC(=C2c3ccccc3CC(=O)c3sccc32)CC1`: the Potency was 14.8 µM (active).

For the molecule `CC(=O)OCC(CCn1cnc2cnc(N)nc21)COC(C)=O`, the Potency entry was “inactive”.

Turning to `NCCc1cnc[nH]1`, the Potency result was “inactive”.
